The record followed here is PubChem BioAssay.

Calls of active or inactive are those of the source.

The target in the first experiment is Torsin-1A-interacting protein 2 (Homo sapiens) (UniProt Q8NFQ8). Kind of experiment: LULL1 binders on small-molecule microarray, primary screen, cell lysate, human LULL1 lysate, 635/667 nm fluorescence (AID 1092).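 Further: probe is lysate of COS7 cells overexpressing human LULL1; score merges per-feature 667 nm fluorescence with signal-to-noise.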 As to conditions: hLULL1 lysate binding, 635 nm fluorescence, higher = more signal.
Sequence of Torsin-1A-interacting protein 2 (Homo sapiens) (Q8NFQ8 whole entry, looked up): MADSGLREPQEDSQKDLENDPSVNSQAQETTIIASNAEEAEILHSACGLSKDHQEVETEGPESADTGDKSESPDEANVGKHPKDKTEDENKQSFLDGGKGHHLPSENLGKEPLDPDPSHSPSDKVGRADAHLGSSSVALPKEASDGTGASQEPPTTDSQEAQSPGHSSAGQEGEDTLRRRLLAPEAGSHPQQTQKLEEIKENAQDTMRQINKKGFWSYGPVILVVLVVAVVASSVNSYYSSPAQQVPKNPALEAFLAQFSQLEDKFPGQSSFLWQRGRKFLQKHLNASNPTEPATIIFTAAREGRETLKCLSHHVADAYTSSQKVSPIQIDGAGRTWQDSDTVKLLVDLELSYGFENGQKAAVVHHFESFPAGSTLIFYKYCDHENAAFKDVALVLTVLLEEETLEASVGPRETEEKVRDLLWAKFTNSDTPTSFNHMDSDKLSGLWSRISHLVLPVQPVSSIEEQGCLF
The molecule `CC(C)(C)OC(=O)CC[C@]1(C(=O)NCC(O)CO)N=C(c2ccc(OCCCO)cc2)O[C@H]1c1ccccc1N=[N+]=[N-]` (stereo partly drawn) showed a composite z-score of 3.62.

With `CCOC(=O)C1=CCC(c2cc3ccccc3[nH]2)N(CCN2CC(C(=O)OCC)=CCC2c2cc3ccccc3[nH]2)C1` (stereo not drawn), the composite z-score was 3.38.

On to `COCC(=C=CC[C@H](O)c1ccccc1OCCO)C[C@H](O)COCc1ccccc1`, for which the composite z-score was 2.71.

On to `CN(C)CCCCNC(=O)[C@H]1C[C@H]2C(=O)N3CCC[C@H]3C(=O)N2[C@H]1c1cccc(OCCO)c1`, for which the composite z-score was 3.09.

Take `COCCCNC(=O)[C@@H]1c2ccccc2C(=O)N(Cc2ccc(OC(F)(F)F)cc2)[C@H]1c1ccc(CO)cc1`: the composite z-score worked out at 2.36.

As to `COc1ccc(C#Cc2ccc3c(c2)[C@]2(C(=O)N3)[C@H](C(=O)O)[C@H]3C(=O)O[C@H](c4ccccc4)[C@H](c4ccccc4)N3[C@@H]2c2ccccc2OCCO)cc1`, the composite z-score was 2.2.

`O=C1O[C@H](Cc2ccccc2)[C@@H]2[C@H]3C=CCCC=C3CN2[C@H]1Cc1ccc(O)cc1` came in with a composite z-score of -0.145.

System in another experiment: not listed separately
Kind of experiment: E. coli growth modulation, two-sided OD650, primary screen, E. coli filamentation project, strain DRC41, 24 h (AID 1093).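 Further: MC1000 strain lacking acrAB efflux and sulA so SOS filamentation is blocked; test concentration not given here.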 As to conditions: OD650, 24 h, higher = more signal, called active from +8 up or from −8 down.
Take `C=CCC(OC(C)=O)[C@@H]1[C@@H](N(Cc2cccc3ccccc23)C(=O)c2ccc(-c3ccccc3)cc2)c2cc(OCCCO)ccc2N1C(=O)Cc1ccc2ccccc2c1` (stereo partly drawn): the z-score was -0.741 (inactive).

Turning to `O=C(NC1CC1)[C@@H]1c2ccccc2C(=O)N(Cc2ccc(OC(F)(F)F)cc2)[C@H]1c1ccc(CO)cc1`, the z-score was 0.577 (inactive).

Turning to `O=C(NC1CC1)[C@@H]1c2ccccc2C(=O)N(CC23CC4CC(CC(C4)C2)C3)[C@H]1c1ccc(CO)cc1`, the z-score is -0.103 (inactive).

In the case of `CC(=O)NCCCC[C@@H]1NC(=O)[C@H]2C[C@@H](C(=O)NCCCCCCNC(=O)CS)[C@@H](c3cccc(OCCO)c3)N2C1=O`, the z-score is -0.488 (inactive).

With `O=C1O[C@@H](c2ccccc2)[C@@H](c2ccccc2)N2[C@@H](c3ccc(OCCO)cc3)[C@]3(C(=O)Nc4ccc(C#CC5(O)CCCCCC5)cc43)[C@@H](C(=O)O)[C@H]12`, the z-score is 2.21 (inactive).

With `COC(=O)[C@@]1(Cc2ccccc2)[C@H]2c3cc(C(=O)N(C)C)n(Cc4ccc(C(F)(F)F)nc4)c3C[C@H]2CN1C(=O)c1ccccc1`, the z-score is -0.755 (inactive).

Turning to `CN1C(=O)C2C(C1=O)C1C=C(c3ccc(CO)cc3)C2C(C2CC2)N1C` (stereo not drawn), the z-score is 0.689 (inactive).

On to `O=C1C=C(c2ccccc2)C(=O)C2=C1CC([C@H]1Oc3ccccc3S(=O)(=O)N3CCC[C@@H]13)=CC2`, for which the z-score was 0.542 (inactive).

With `C=C(COC)C(=O)CC[C@@H](OC(C)=O)c1ccccc1OCCO`, the z-score is 0.732 (inactive).

As to `COCCOC(=O)N1C(=O)[C@@]2(c3cc(C#CCCO)ccc31)[C@H](c1ccccc1OCCO)N1[C@H](c3ccccc3)[C@H](c3ccccc3)OC(=O)[C@H]1[C@@H]2C(N)=O`, the z-score was 2.16 (inactive).

In the case of `CCCCCCc1nc(Cc2cc(OC)c(OC)c(OC)c2)cc2c1[Si](C(C)C)(C(C)C)O[C@H]2c1ccccc1`, the z-score was -1.41 (inactive).

Take `COC(=O)[C@]1(CCC(=O)OC(C)(C)C)N=C(c2ccc(OCCCO)cc2)O[C@@H]1c1ccccc1N=[N+]=[N-]`: the z-score was 0.217 (inactive).

`C[C@@H]1ON(c2ccc(I)cc2)[C@H](c2cccc(NC(=O)OCC3c4ccccc4-c4ccccc43)c2)[C@H]1C(=O)N1C(=O)OC[C@H]1Cc1ccccc1`: the z-score is 1.28 (inactive).

Regarding `CC1CC/C=C\[C@H]2OC34C=CCN(C(C)(C)C)C(=O)[C@H]3N(CCCO)C(=O)[C@@H]4C2C(=O)O1` (stereo partly drawn), the z-score was 0.545 (inactive).

Turning to `COc1ccc([Si](C)(C)[C@H]2[C@H](CC(=O)N3Cc4ccccc4C[C@H]3CO)O[C@@]3(C(=O)N(c4ccccc4)c4ccccc43)[C@@H]2C)cc1`, the z-score is 1.65 (inactive).

On to `CCCNC(=O)[C@@]1(Sc2ccc(C)cc2)CC(=O)N(Cc2ccccc2Cl)[C@@H]1c1ccc(CO)cc1I`, for which the z-score is 0.545 (inactive).

Regarding `N#Cc1ccc(-c2cccc(=O)o2)cc1`, the z-score was -0.675 (inactive).

As to `CCCCC(O)C1C=CC2C(=O)N(c3ccccc3)C(=O)C2N1Nc1ccccc1` (stereo not drawn), the z-score is -0.193 (inactive).

`CC(C)=CCCC=C(C)C(O)C1C=CC2C(=O)N(c3ccccc3)C(=O)C2N1Nc1ccc(C#N)cc1` (stereo not drawn): the z-score was -1.24 (inactive).

With `COCCOC(=O)N1C(=O)[C@@]2(c3cc(C#CC4(O)CCCCCC4)ccc31)[C@H](c1ccc(O)cc1)N1[C@H](c3ccccc3)[C@H](c3ccccc3)OC(=O)[C@H]1[C@@H]2C(=O)N1CCCCCCC1`, the z-score was 0.709 (inactive).

For the molecule `COCCOC(=O)N1C(=O)[C@@]2(c3cc(C#Cc4ccc(OC)cc4)ccc31)[C@H](c1ccc(OCCO)cc1)N1[C@H](c3ccccc3)[C@H](c3ccccc3)OC(=O)[C@H]1[C@@H]2C(=O)NC[C@H](O)c1ccccc1`, the z-score is 0.0136 (inactive).

`O=C(N1CCOCC1)[C@@]1(Cc2ccccc2)COC(c2ccc(OCCCO)cc2)=N1`: the z-score was 2.88 (inactive).

Regarding `COC(=O)c1cccc([C@H]2OC(=CC(=O)OC(C)C)C[C@@H](c3cccc(C(=O)OC)c3)O2)c1`, the z-score is -0.259 (inactive).

Regarding `CN1C(=O)[C@@H]2[C@@H](CC(COc3ccccc3)=C3[C@@H](CCc4ccccc4)OB(O)C[C@@H]32)C1=O`, the z-score is -0.372 (inactive).

As for `C=C(COC)C(=O)CC[C@@H](OC(=O)c1ccccc1-c1ccccc1C(=O)O)c1ccc(OCCO)cc1`, the z-score was 0.315 (inactive).

Take `C=C(CCCC)C(=O)CC[C@H](OC(=O)c1ccccc1-c1ccccc1C(=O)O)c1ccc(OCCO)cc1`: the z-score was 0.836 (inactive).

Regarding `C[N+](C)(C)CCCC[C@@H]1NC(=O)[C@H]2C[C@@H](C(=O)NCCCCCNC(=O)CS)[C@@H](c3cccc(OCCO)c3)N2C1=O`, the z-score is 0.469 (inactive).

For `CC(C)NC(=O)[C@@]1(c2ccc([N+](=O)[O-])cc2)CC(=O)N(CC23CC4CC(CC(C4)C2)C3)[C@@H]1c1ccc(CO)cc1`, the z-score was 0.267 (inactive).

On to `CC(=O)OCC1C2CC[C@H]3C(OCc4ccc(F)cc4C(F)(F)F)OC[C@]4(C)[C@H]3C2=C(CN4C(=O)OC(C)(C)C)[C@H](C)C1COC(C)=O` (stereo partly drawn), for which the z-score was -1.36 (inactive).

On to `CC(C)(C)OC(=O)CC[C@]1(C(=O)NCC(O)CO)N=C(c2ccc(OCCCO)cc2)O[C@H]1c1ccccc1N=[N+]=[N-]` (stereo partly drawn), for which the z-score is 0.821 (inactive).

With `CCOC(=O)C1=CCC(c2cc3ccccc3[nH]2)N(CCN2CC(C(=O)OCC)=CCC2c2cc3ccccc3[nH]2)C1` (stereo not drawn), the z-score is 0.053 (inactive).

For the molecule `COCC(=C=CC[C@H](O)c1ccccc1OCCO)C[C@H](O)COCc1ccccc1`, the z-score was -0.111 (inactive).

Take `CN(C)CCCCNC(=O)[C@H]1C[C@H]2C(=O)N3CCC[C@H]3C(=O)N2[C@H]1c1cccc(OCCO)c1`: the z-score was -0.101 (inactive).

For the molecule `COCCCNC(=O)[C@@H]1c2ccccc2C(=O)N(Cc2ccc(OC(F)(F)F)cc2)[C@H]1c1ccc(CO)cc1`, the z-score is -0.518 (inactive).

With `COc1ccc(C#Cc2ccc3c(c2)[C@]2(C(=O)N3)[C@H](C(=O)O)[C@H]3C(=O)O[C@H](c4ccccc4)[C@H](c4ccccc4)N3[C@@H]2c2ccccc2OCCO)cc1`, the z-score is 0.969 (inactive).

As to `O=C1O[C@H](Cc2ccccc2)[C@@H]2[C@H]3C=CCCC=C3CN2[C@H]1Cc1ccc(O)cc1`, the z-score is 0.222 (inactive).
